Measured values from PubChem BioAssay (Tox21).
Records with an inconclusive call do not appear. Active and inactive are the calls of the source. Unless noted, the call rests on the fitted dose curve; in most records, active means well fitted curve in the direction sought with a large enough effect in the repeat runs; inconclusive means weak or mixed curves; inactive means no such curve, though single readings can be large; an effect the other way counts as inactive or inconclusive.

Tests used:
[1] = qHTS assay to identify small molecule agonists of the hypoxia (HIF-1) signaling pathway - cell viability counter screen (AID 1224844; calls by dose curve; further: nearly all actives have a fitted effect of over 50% in size)
Summary of the method: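 Multiplexed with the HRE beta-lactamase assay, this viability read used CellTiter-Glo luminescence (30 min, RT) on HRE-bla ME-180 cells treated 17 hrs with compounds in 0.5% dialyzed FBS medium.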

[2] = qHTS assay to identify small molecule agonists of H2AX (AID 1224845; active means well fitted activation curve with a large enough effect in the signal ratio in the repeat runs, not every such curve was filed as active; the % refers to the signal ratio)
Summary of the method: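 Wild-type CHO-K1 cells plated overnight, then exposed 3 hr at 37C to compounds at 15 concentrations (0.76% DMSO). Lysed, then HTRF anti-pH2AX(S139)-cryptate/anti-H2AX-d2 detection after 24 hr at room temperature; emissions 665 and 620 nm.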

[3] = qHTS assay to identify small molecule agonists of the hypoxia (HIF-1) signaling pathway (AID 1224846; active means well fitted activation curve with a large enough effect in the signal ratio in the repeat runs, not every such curve was filed as active; the % refers to the signal ratio)
Summary of the method: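 Hypoxia-pathway activation was scored as increased beta-lactamase from an HRE-controlled reporter in ME-180 cells; plated at 2,000 cells per well with 0.5% dialyzed FBS, they were exposed 17 hrs to compounds and then given CCF4-AM.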

[4] = qHTS assay to identify small molecule agonists of H2AX - cell viability counter screen (AID 1224847; calls by dose curve; further: top concentration of the series differs between compounds; nearly all actives have a fitted effect of over 30% in size)
Summary of the method: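 Read-out: CellTiter-Glo luminescence, 30 min RT. Cells: wild-type CHO-K1, 1000/well, 10% FBS, plated overnight at 37C. Treatment: 15 concentrations, 3 hr, 37C, 0.76% DMSO.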

[5] = qHTS assay to identify small molecule antagonists of the estrogen related receptor (ERR) signaling pathway from Tox21 library (AID 1224848); further: nearly all actives have a fitted effect of over 50% in size
Summary of the method: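 Screening used an ERR reporter line supplied by NTP, exposed for 18 h at 37 C to library compounds delivered in DMSO. Signal was luciferase luminescence developed with ONE-Glo at room temperature for 30 min.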

[6] = qHTS assay to identify small molecule agonists of the estrogen related receptor (ERR) signaling pathway from Tox21 library (AID 1224849; calls by dose curve; further: nearly all actives have a fitted effect of over 15% in size); details: ERR reporter cell line, ONE-Glo luciferase, 18 h; at 92.4 µM (top of the series) unless noted
Summary of the method: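 Six hours post-seeding at 37 C/5% CO2, ERR cells receive DMSO-solubilised compounds; after 18 h at 37 C, ONE-Glo reagent is applied and luminescence recorded.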

[7] = qHTS RealTime-Glo MT Cell Viability Assay in HepG2 cells - 24 hour (AID 1224867); further: nearly all actives have a fitted effect of over 50% in size
Summary of the method: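 Cell number in HepG2 cultures estimated from NanoLuc luminescence generated by metabolic reduction of a prosubstrate by living cells. The homogeneous, nonlytic format allowed repeated reads at 0, 8, 16, 24, 32 and 40 h of compound exposure.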

[8] = qHTS RealTime-Glo MT Cell Viability Assay in HEK293 cells - 32 hour (AID 1224868); further: top concentration of the series differs between compounds; nearly all actives have a fitted effect of over 50% in size
Summary of the method: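 Homogeneous bioluminescent viability format in HEK293 cells (600 cells/well). Following 5 h at 37 C/5% CO2, 23 nL compound was pintooled; the signal was measured repeatedly during 40 h incubation.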

[9] = A CellTox Green Cytotoxicity Assay to monitor cytotoxicity in HEK293 cells - 0 hour (AID 1224869); further: nearly all actives have a fitted effect of over 50% in size
Summary of the method: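 Seeding of HEK293 cells together with cytotoxicity dye preceded a 5 h incubation at 37 C/5% CO2. Test compounds in DMSO were then added and fluorescence monitored across 40 h.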

[10] = qHTS RealTime-Glo MT Cell Viability Assay in HepG2 cells - 40 hour (AID 1224870); further: nearly all actives have a fitted effect of over 50% in size
Summary of the method: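 HepG2 cells mixed with RealTime-Glo MT reagents (NanoLuc plus cell-permeant prosubstrate) were seeded at 600 cells/well, incubated 5 h at 37 C/5% CO2, then pinned with compounds in DMSO; nonlytic luminescence tracked viability during 40 h treatment.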
On the % scale 0 is the no-effect control and ±100 the full control effect.

CCOC(=O)N(C)N=O
inactive: Potency [1] | outcome [2] | outcome [3] | Potency [4] | Potency [5] | activity change, positive = activation [6] -2.98% | Potency [7] | Potency [8] | outcome [9] | Potency [10]

C(COCC1CO1)OCC1CO1 (stereo not drawn)
inactive: Potency [1] | outcome [2] | outcome [3] | Potency [4] | Potency [5] | activity change, positive = activation [6] 0.301% | Potency [7] | outcome [9] | Potency [10]

O=[N+]([O-])CCO
inactive: Potency [1] | outcome [2] | outcome [3] | Potency [4] | Potency [5] | activity change, positive = activation [6] 1.1% | Potency [7] | Potency [8] | Potency [10]

CS(=O)(=O)c1ccc(C(=O)C2C(=O)CCCC2=O)c(Cl)c1COCC(F)(F)F
inactive: Potency [1] | outcome [2] | outcome [3] | Potency [4] | Potency [5] | activity change, positive = activation [6] -5.95% | Potency [7] | Potency [8] | Potency [10]

COc1ccccc1OC
inactive: Potency [1] | outcome [2] | outcome [3] | Potency [4] | Potency [5] | activity change, positive = activation [6] 2.11% | Potency [7] | outcome [9] | Potency [10]

S=C=S
inactive: Potency [1] | outcome [2] | outcome [3] | Potency [4] | Potency [5] | activity change, positive = activation [6] 2.11% | Potency [7] | outcome [9] | Potency [10]

O=S1(=O)OCCO1
inactive: Potency [1] | outcome [2] | outcome [3] | Potency [4] | Potency [5] | activity change, positive = activation [6] 5.54% | Potency [7] | Potency [8] | outcome [9] | Potency [10]

CCCC(C)(COC(N)=O)COC(N)=O
inactive: Potency [1] | outcome [2] | outcome [3] | Potency [4] | Potency [5] | activity change, positive = activation [6] 0.442% | Potency [7] | Potency [8] | outcome [9] | Potency [10]

CCCCS(=O)(=O)Cl
inactive: Potency [1] | outcome [2] | outcome [3] | Potency [4] | Potency [5] | Potency [7] | Potency [8] | outcome [9] | Potency [10]

O=C(Cl)OCc1ccccc1
inactive: Potency [1] | outcome [2] | outcome [3] | Potency [4] | Potency [5] | Potency [7] | outcome [9] | Potency [10]

CCCOC(=O)c1cncn1C(C)c1ccccc1 (stereo not drawn)
inactive: Potency [1] | outcome [2] | outcome [3] | Potency [4] | Potency [5] | Potency [7] | Potency [8] | Potency [10]

CCC(=O)c1ccc(Cl)cc1
inactive: Potency [1] | outcome [2] | outcome [3] | Potency [4] | Potency [5] | Potency [7] | outcome [9] | Potency [10]

CCC(C)C(C)(COC(N)=O)COC(N)=O (stereo not drawn)
inactive: Potency [1] | outcome [2] | outcome [3] | Potency [4] | Potency [5] | Potency [7] | Potency [8] | outcome [9] | Potency [10]

COC(=O)c1ccccc1CS(=O)(=O)NC(=O)Nc1nc(OC)cc(OC)n1
inactive: Potency [1] | outcome [2] | outcome [3] | Potency [4] | Potency [5] | Potency [7] | Potency [8] | Potency [10]

CCN(CC)C1CCCCC1
inactive: Potency [1] | outcome [2] | outcome [3] | Potency [4] | Potency [5] | Potency [7] | Potency [8] | outcome [9] | Potency [10]

Clc1nc(Cl)nc(Nc2ccccc2Cl)n1
inactive: Potency [1] | outcome [2] | outcome [3] | Potency [4] | Potency [5] | Potency [7] | Potency [8] | outcome [9] | Potency [10]

COP(=O)(OC)O/C(C)=C/C(=O)N(C)C
inactive: Potency [1] | outcome [2] | outcome [3] | Potency [4] | Potency [5] | Potency [7] | Potency [8] | outcome [9] | Potency [10]

Cn1c(CCCC(=O)O)nc2cc(N(CCCl)CCCl)ccc21
inactive: Potency [1] | outcome [2] | outcome [3] | Potency [4] | Potency [5] | Potency [7] | Potency [8] | outcome [9] | Potency [10]

C#CC(C)(C)O
inactive: Potency [1] | outcome [2] | outcome [3] | Potency [4] | Potency [5] | Potency [7] | Potency [8] | outcome [9] | Potency [10]

O=C/C=C/c1ccco1
inactive: Potency [1] | outcome [2] | outcome [3] | Potency [4] | Potency [7] | Potency [8] | outcome [9] | Potency [10]

C[C@@H](N)[C@@H](O)c1ccccc1
inactive: Potency [1] | outcome [2] | outcome [3] | Potency [4] | Potency [7] | Potency [8] | outcome [9] | Potency [10]

Cc1ccc2c(c1)C1CN(C)CCC1N2 (stereo not drawn)
inactive: activity change, negative = cytotoxicity [1] -1.4% [at 15.8 µM] | activation (H2AX phosphorylation) [2] -0.451% [at 31.6 µM] | activation [3] 0.38% [at 15.8 µM] | activity change, negative = cytotoxicity [4] -2.09% [at 31.6 µM] | activity, negative = inhibition [5] 10.8% [at 19 µM] | activity change, negative = cytotoxicity [7] -2.75% [at 15.8 µM] | activity change, negative = cytotoxic [8] 0.479% [at 15.8 µM] | cytotoxicity [9] -0.0492% [at 15.8 µM] | activity change, negative = cytotoxic [10] 2.24% [at 15.8 µM]

O=C1CC(=O)NC(=O)N1
inactive: Potency [1] | outcome [2] | outcome [3] | Potency [4] | Potency [7] | Potency [8] | outcome [9] | Potency [10]

CCCCCCCCBr
inactive: Potency [1] | outcome [2] | outcome [3] | Potency [4] | Potency [7] | Potency [8] | outcome [9] | Potency [10]

CC[C@@H](CO)NC(=O)[C@@H]1C=C2c3cccc4c3c(cn4C)C[C@H]2N(C)C1
inactive: Potency [1] | outcome [2] | outcome [3] | Potency [4] | Potency [5] | Potency [7] | Potency [8] | outcome [9] | Potency [10]

O=c1[nH]c2ccccc2o1
inactive: Potency [1] | outcome [2] | outcome [3] | Potency [4] | Potency [5] | Potency [7] | Potency [8] | Potency [10]
